Autophagy HCS: autophagy modulation, high-content screen. AID 463193. calls only at 10 µM (by protocol). 190,000 compounds, 0.98% hits. MEF GFP-LC3 puncta imaging; test concentration mostly 10 µM;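 active means percentage of spot-positive cells more than 3 SD above its plate mean, without a fluorescence outlier flag or 80% toxicity; inconclusive means no clear call, values can overlap the other calls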;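 further: spot-positive cell cutoff set from DMSO-treated cells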
Efa HMGR inh: inhibitors of class II HMG-CoA reductase from Enterococcus faecalis. purified E. faecalis HMGR, NADPH absorbance 340 nm kinetic. inhibition, % at 10 µM. 190,000 compounds, 0.41% hits. AID 1066;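 active means inhibition above a set limit, the median over all tested compounds plus 3 SD, cut at about 9.5% in these data; inconclusive means no clear call, values can overlap the other calls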;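 further: enzyme runs in reverse so mevalonate oxidation gives rising NADPH absorbance; 0% = complete reaction with DMSO and 100% = background rate lacking mevalonate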
Ins promoter up: MIN6 insulin promoter up-regulation | z-score at 5 µM | MIN6 insulin promoter-GFP reporter, high-content imaging; hits give high values | 190,000 compounds, 0.3% hits;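 active means z-score above 3 at 5 µM with at least 500 cells counted in the well; inconclusive means wells under 500 cells, flagged as cytotoxic or low count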
Insulin prom inh: TRM-6 insulin promoter activity inhibition; TRM-6 cells (human fetal islet line), insulin promoter-eGFP reporter, imaging; reporter expression induced with tamoxifen; inhibition, % at 2 µM; 130,000 compounds, 0.9% hits; AID 1273;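 active means inhibition above the mean plus 3 SD, with well images judged a real hit on visual review, cut at about 60% in these data, passing the limit was not always enough; inconclusive means inhibition over the cutoff but images rejected on review; inactive means inhibition not above the cutoff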
* hit, by the source's call; i = inactive; ? = inconclusive; / = no result given; + = active, no number. Rows were chosen to be rich in hits. Some 1.9% of all compounds tested hit in one or more screens of this group.

SMILES	Autophagy HCS	Efa HMGR inh	Ins promoter up	Insulin prom inh
Cc1ccc(Cl)c(OCC(=O)OCC(=O)NC2CCCc3ccccc32)c1 (configuration not stated)	i	13*	0.71	/
Cc1cccc(C(=O)N2CCC(=O)N(C(COCc3ccccc3)Cc3ccccc3)CC2)c1 (configuration not stated)	i	15*	-0.52	-27
O=C(N/N=C/c1c(O)n(-c2ccccc2Cl)c(=O)c2ccccc12)C1COc2ccccc2O1 (configuration not stated)	i	-6	0.41	-184
O=C(NCCO)/C(=C/c1cccc([N+](=O)[O-])c1)NC(=O)c1ccco1	i	3	-0.17	5
Cc1cccc(CN2CCN(c3ccccn3)CC2)c1	i	/	/	19
COc1ccc(C(=O)c2sc3nc(-c4ccccc4)ccc3c2N)cc1	+	2	?	-207
O=C1c2cccc3c(N4CCCCC4)ccc(c23)C(=O)N1c1ccc(Cl)cn1	+	/	/	5
COCC(C)NC(=O)NC1(C(F)(F)F)Oc2ccc(Cl)cc2O1 (configuration not stated)	i	-7	0.34	71*
COC(=O)c1scc(C)c1NS(=O)(=O)c1ccc(NC(C)=O)cc1	/	/	-0.35	/
O=C(c1ccccc1)c1ccc(OCCCCN2CCCCC2)cc1	i	-3	-0.95	-62
N#CC(C(=O)NCCc1ccccc1)c1nc2ccccc2nc1N1CCOCC1 (configuration not stated)	i	-1	0.42	45
COc1cc2nc(NCCCN3CCN(C)CC3)n3nc(-c4ccccc4)nc3c2cc1OC	+	-4	-0.47	/
COc1ccccc1-c1cc(C(F)(F)F)nc(S(=O)(=O)CCCC(=O)O)n1	i	12*	/	19
O=C(c1cccc(-c2ccc(O)cc2)c1)N1CCN(c2ccc(F)cc2)CC1	i	-5	-0.86	68*
CCOC(=O)c1cc(CC)sc1NC(=O)c1cc([N+](=O)[O-])ccc1N1CCOCC1	+	-1	-0.43	/
CCCCNC(=O)c1cc2c(-c3ccc(Cl)cc3)nn(C)c2s1	i	0	-0.15	/
Clc1ccc(C[n+]2csc3ccccc32)cc1	+	-3	-0.3	0
CCOc1ccc(NC(=O)c2cn(CC(C)C)c(=O)c3c2c2ccccc2n3C)cc1	+	-9	0.39	-20
CCn1cc(C(=O)O)c(=O)c2cc(F)c(N3CCN(S(=O)(=O)c4ccc(Br)cc4)CC3)cc21	i	10*	0.45	47
COc1ccc(CCC(=O)Nc2ccc(-c3noc(-c4ccc(OC)c(OC)c4)n3)cc2)cc1	+	-10	-0.46	-26
CN(C)CC(CCC(CN(C)C)C(=O)c1ccccc1)C(=O)c1ccccc1 (configuration not stated)	/	/	-1.9	/
CC1CCC(C(C)C)C(OC(=O)COC(=O)c2ccc(N)cc2)C1 (configuration not stated)	i	-7	-0.46	/
NS(=O)(=O)c1cccc(NS(=O)(=O)c2cccc(C(F)(F)F)c2)c1	/	/	-0.07	/
CC1(C)CC(N=c2cc(-c3ccccc3)oc3ccc(Cl)cc23)CC(C)(C)N1	+	-2	?	-57
CCn1c(=O)cc(SCC(=O)NCc2ccco2)c2ccccc21	+	-2	-0.71	/
SMILES	Autophagy HCS	Efa HMGR inh	Ins promoter up	Insulin prom inh
Cc1cc(C(F)(F)F)n(-c2nc(C(=O)NNS(=O)(=O)c3ccccc3[N+](=O)[O-])cs2)n1	i	0	-0.97	/
OCCNc1c2ccccc2nc2ccccc12	i	-4	-0.13	/
CCCc1ccc(OCC(=O)NNC(=O)c2cccnc2)cc1	i	-11	/	35
Cc1ccc2c(c1)Oc1ccc(NC(=O)CCl)cc1C(=O)N2	+	4	0.7	-200
Cc1c(C(=O)Cc2ccccc2)n(C)c2ccccc12	i	-4	0.04	/
COc1cc(Cn2c(-c3nonc3N)nc3ccccc32)ccc1C	+	-4	-0.99	-284
CCC(OC(=O)c1cccs1)C(=O)NCc1ccc(C)cc1 (configuration not stated)	+	0	0.46	/
O=C(Oc1ccc(NC2=C(Cl)C(=O)c3ccccc3C2=O)cc1)c1ccc([N+](=O)[O-])cc1	i	-3	-0.06	62*
Cc1sc2c(c1C)c(=O)n(-c1cccc(C(F)(F)F)c1)c(=O)n2CC(=O)NCc1ccco1	i	1	/	69*
COc1ccc(Cl)cc1-c1nc(-c2ccncc2)no1	i	-3	0.45	81*
C/C(=N\NC(=O)CCCNc1ccc(C)cc1)c1ccccn1	i	1	-0.72	64*
CCN1C(=O)/C(=C/N(C)C)c2ccccc21	i	1	0.34	57
Cc1cccc2sc(NNC(=O)c3ccc(S(=O)(=O)N4CCc5ccccc5C4)cc3)nc12	i	-3	-2.4	71*
CCCCC(=O)Nc1ccc2c(c1)nc1n2CCSC1	i	3	3.2*	/
CC(C)CSc1nsc(N)n1	i	-2	-0.13	86*
N#Cc1c(NC(=O)c2ccccc2)sc2c1CCCCC2	i	-1	/	-253
COc1ccc(C(=O)N2CCC(n3nnc4cc(F)ccc43)CC2)cc1OC	+	-3	0.35	/
COc1ccc(OCC(O)CN2CCCCC2)cc1 (configuration not stated)	i	-11	1.1	/
CCN(CC)S(=O)(=O)c1ccc(C(=O)OCCN2C(=O)c3cccc4c(N5CCOCC5)ccc(c34)C2=O)cc1	i	-1	0.78	0
O=C(Nc1ccc(N2CCOCC2)cc1)c1ccc(S(=O)(=O)NCc2ccco2)cc1	/	/	-0.34	/
CN(C)S(=O)(=O)Oc1cccc(C(=O)Nc2ccc([N+](=O)[O-])cc2)c1	i	-1	3.4*	-7
CN(C)c1cccc2cccc(N(C)C)c12	/	/	0.06	/
COC(c1ccccc1)c1nnc(CCC(=O)NCCC(C)C)o1 (configuration not stated)	i	16*	-0.68	62
Cn1cc(SCC(=O)O)c2ccccc21	i	-1	/	83*
CC(C(=O)N1CCc2ccccc21)N1CCc2ccccc2C1 (configuration not stated)	i	5	/	16
Cc1ccc(NC(=O)C(=O)NNC(=O)c2cccs2)cc1	i	10*	-0.76	17
COc1ccccc1C(=O)Nc1c(C)n(C)n(-c2ccccc2)c1=O	i	-6	-0.23	/
COCC(=O)OCC(=O)Nc1ccccc1-c1ccccc1	i	-3	0.18	29
CC(=O)Nc1ccc(/C(C)=N/Nc2nc(Nc3ccccc3)nc(N3CCOCC3)n2)cc1	+	-1	-0.46	/
O=[N+]([O-])c1ccc(/C=C/C2=NN(c3ccccc3)C(c3ccco3)C2)o1 (configuration not stated)	+	-2	/	/

High-throughput results as filed in PubChem.
